This is part of a sample that, as a whole, favours compounds with a hit. Of some 83,000 tested, about 20% had one in any assay.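 Compound tested at a single concentration for 48 hours in 96-well plates; a percent growth value below 10 was scored as active.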 The source made the active and inactive calls.
Assays:
Assay in all cases: NCI-60 one-dose screen, 48 h (100 = growth as untreated, 0 = no growth, -100 = all killed)
Details in all cases: 10 µM unless noted
[1] = tested on: HCT-15 colon
[2] = tested on: HT29 colon
[3] = tested on: SNB-75 CNS
[4] = tested on: SNB-19 CNS
[5] = tested on: U251 CNS
[6] = tested on: PC-3 prostate
[7] = tested on: SK-MEL-5 melanoma
[8] = tested on: UACC-62 melanoma
[9] = tested on: LOX IMVI melanoma
[10] = tested on: SK-MEL-28 melanoma

Measured: growth

COC(=O)CNC(=O)c1cccc(-c2cc(=O)c3c(OC)c(OC)c(OC)cc3o2)c1
inactive: [1] 96% | [2] 110% | [3] 99.5% | [4] 92.6% | [5] 106% | [6] 95.6% | [7] 98.6% | [8] 90.2% | [9] 97.5% | [10] 106%

CN1CCN(c2ccc(Nc3nc(NCCCNS(=O)(=O)c4cccc(F)c4)c4sccc4n3)cc2)CC1
inactive: [1] 17.3% | [3] 82.1% | [4] 48.7% | [6] 63.1%
active: [2] -68.7% | [5] 6.85% | [7] -77.6% | [8] 0.267% | [9] -58.1% | [10] -77.4%

CN1c2ccccc2Sc2cc(/C=N/Nc3ccnc4cc(Cl)ccc34)ccc21
inactive: [1] 50.2% | [2] 76.5% | [3] 104% | [4] 94.8% | [5] 80.7% | [6] 88.6% | [7] 94.7% | [8] 101% | [9] 47.7% | [10] 103%

CC(C)(C)Nc1nc2c(OCCc3ccccc3)cccn2c1-c1ccc([N+](=O)[O-])cc1
inactive: [1] 15.8% | [2] 52.3% | [3] 88.1% | [4] 78.4% | [5] 62.6% | [6] 49.1% | [7] 74.8% | [8] 57.5% | [9] 54.7% | [10] 76.2%

O=C(CCCCCCN1CC(=O)N2[C@@H](c3cccs3)c3[nH]c4ccccc4c3C[C@H]2C1=O)NO
inactive: [1] 96.1% | [2] 78.9% | [3] 73% | [4] 78.1% | [5] 76.5% | [6] 86.2% | [7] 74.8% | [9] 68.4% | [10] 70.2%
active: [8] 5.39%

CN1CCN(Cc2ccc(NC(=O)c3cncc(C#Cc4cnc5ccc(OC6CCOCC6)nn45)c3)cc2C(F)(F)F)CC1
active: [1] -66.4% | [2] -68% | [3] -84.9% | [4] -84% | [5] -82.8% | [6] -49.7% | [7] -95.6% | [8] -70.5% | [9] -93% | [10] -82.5%

CC1=C(C)C(=O)C(Nc2ccc3c(c2)OCO3)=C(Br)C1=O
inactive: [1] 101% | [2] 109% | [3] 74.3% | [4] 93.8% | [5] 103% | [6] 86% | [7] 90.2% | [8] 87.4% | [9] 77.2% | [10] 110%

O=c1nc(Nc2ccc([N+](=O)[O-])cc2O)sc2ccccc12
inactive: [1] 26.6% | [2] 81.7% | [4] 28.7% | [5] 36.8% | [6] 16.5% | [7] 21% | [8] 15.2% | [9] 41.2% | [10] 50.8%
active: [3] -11.7%

N#Cc1c(-c2cccs2)cc(-c2cnccn2)nc1SCC(=O)N/N=C/c1ccccc1
inactive: [1] 39.1% | [2] 37.3% | [3] 12.6% | [4] 39.7% | [5] 11.9% | [6] 65.2% | [8] 55.3% | [10] 43.9%
active: [7] 4.1% | [9] -28.7%

Fc1cc(F)cc(NNC(=S)c2ccccc2)c1
inactive: [1] 28.2% | [2] 101% | [3] 70.9% | [4] 61.7% | [5] 28.9% | [6] 22% | [7] 46.2% | [8] 31.8% | [9] 44.8% | [10] 48.9%

CC(=O)OC[C@@]12Oc3c(cccc3-c3ccc(O)c4c3O[C@]3(COC(C)=O)C(=C4O)C(=O)C[C@H](C)[C@@H]3OC(C)=O)C(O)=C1C(=O)C[C@H](C)[C@@H]2OC(C)=O
active: [3] -10.4% | [7] -62.8% | [8] -36.9% | [9] -66.1% | [10] 9.46%
inactive: [1] 11.9% | [2] 10.4% | [4] 17.7% | [5] 16.6% | [6] 11.6%

CC(=C(c1ccc(OCCN(C)C)cc1)c1ccc(OCCN(C)C)cc1)c1ccc(Cl)cc1
active: [1] -79.7% | [2] -67.3% | [3] -20.2% | [4] -40.9% | [5] -60.6% | [6] -52.9% | [7] -95.9% | [8] -67.6% | [9] -92.8% | [10] -82.6%

COC(=O)c1cccc(NC2=C(Cl)C(=O)C(C)=C(C)C2=O)c1
inactive: [1] 112% | [2] 105% | [3] 60.7% | [4] 87% | [5] 102% | [6] 71.9% | [7] 95.6% | [8] 85.5% | [9] 69% | [10] 110%

Reference: PubChem BioAssay (NCI)
